# Results published in PubChem BioAssay AID1259313 (Sanford-Burnham Center for Chemical Genomics, 2017).
# The whole screen tested about 340,000 compounds, of which about 8,500 (2.5%) were called active. The sample holds actives, similar compounds and a random draw of the others, so the mix is not that of the screen.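 Rule for the calls: active = melting temperature shift of at least 10% of the positive control shift, at one fixed dose; inactive = the rest.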
# System: Glutamate receptor ionotropic, NMDA 3A (GRIN3A) ligand-binding domain
# Assay: NR3A LBD thermal stabilization by compounds – biophysical, differential scanning fluorimetry, uHTS, primary screen (AID 1259313)
# Conditions: at 25 µM, stronger effect = higher value, 0% = protein alone, 100% = glycine-bound protein
row,SMILES,Tm shift relative to glycine control
1,Cc1cccc(C(=O)NCC(=O)OCC(=O)N(C)CC(=O)Nc2ccccc2Cl)c1,-0.85% (inactive)
2,Cc1cc(C)cc(NC(=O)C(OC(=O)c2ccc(O)cc2)c2ccccc2)c1 (centres undefined),10.5% (active)
3,Cc1ccoc1C(=O)Nc1cccc(Oc2ccccc2)c1,-3.01% (inactive)
4,O=C(O)C#Cc1cccc2ccccc12,-2.09% (inactive)
5,CCC1(C(=O)c2ccccc2)C(c2cccc([N+](=O)[O-])c2)C1(C(=O)OC)C(=O)OC (centres undefined),-4.39% (inactive)
6,O=C(NCCc1ccc(Cl)cc1Cl)c1cc([N+](=O)[O-])c[nH]c1=O,-10.1% (inactive)
7,O=C(CN1CCN(S(=O)(=O)c2ccc(Cl)s2)CC1)NCc1ccc(Cl)cc1,-1.27% (inactive)
8,CCOC(=O)N1CCN(C(=O)COc2ccc3oc4c(c3c2)CCCC4)CC1,1.71% (inactive)
9,CCOC(=O)C1=C(C)c2ccccc2OC1C(=O)OCC (centres undefined),0.67% (inactive)
10,C#CCOCCOCCOCCNc1nc(N2CCN(C(=O)Cn3cc(CCO)nn3)CC2)nc(N2CCN(C(=O)[C@H](CCCCN)n3cc(CCCC)nn3)CC2)n1,0.76% (inactive)
11,CN(CC1CCCN(CCc2cccc(C(F)(F)F)c2)C1)C(=O)c1ccc2nc[nH]c2c1 (centres undefined),1.25% (inactive)
12,CCCn1nc(C(=O)Nc2ccc3nc(C)sc3c2)c2ccccc2c1=O,-1.69% (inactive)
13,CC12C(=O)N(n3cnnc3)C(=O)C1C1C=CC2C1 (centres undefined),0.47% (inactive)
14,Cc1noc(C)c1S(=O)(=O)Nc1ccc(C(=O)N2CCN(c3ccc(F)cc3)CC2)cc1,-0.58% (inactive)
15,CC(=O)/C(=N\Nc1ccc(Cl)cc1Cl)Sc1cccc2cccnc12,-8.55% (inactive)
16,COc1ccc(/C=N/NC(=O)Nc2ccc3nsnc3c2)c(OC)c1,-2.88% (inactive)
17,CC(C)c1cc(N=O)cc(C(C)C)c1O,14% (active)
18,Cc1ccc(-c2c3c(=O)n(C)c(=O)n(C)c3cn2-n2cnnc2)cc1,-0.82% (inactive)
19,Cc1ccc(CC2CC(=O)N(c3cc(C)ccc3C)C2=O)cc1 (centres undefined),-1.45% (inactive)
20,COc1ccc2nc(/N=C(\N)NC(=O)Nc3ccccc3)nc(C)c2c1,29.4% (active)
21,Cn1cc(Cl)c(C(=O)NNC(=S)Nc2cccc(Cl)c2)n1,-11.3% (inactive)
22,COc1ccc(CN(C)Cc2nc3cc(OC)c(OC)cc3c(=O)[nH]2)c(OC)c1,-1.12% (inactive)
23,CC(=O)Nc1ccc(OC(=O)COc2ccc(Br)cc2)cc1,17.5% (active)

row,SMILES,Tm shift relative to glycine control
1,O=S(=O)(NCCCc1ccccc1)c1ccc(Br)cc1,-5.32% (inactive)
2,NS(=O)(=O)c1ccc(NC(=S)N2CCCC2)cc1,-6.36% (inactive)
3,O=C(C1CC1)N1CCN=C1SCc1ccc(Cl)cc1,11.7% (active)
4,CCOc1cc(/C=N/Nc2cc(C)nc3ccc(C)cc23)ccc1O,-6.31% (inactive)
5,O=C(COC(=O)c1ccc(F)cc1)Nc1ccc2c(c1)OCO2,-2.46% (inactive)
6,CCc1ccc(-c2nn(-c3ccccc3)cc2CSC(=N)N)cc1,-0.35% (inactive)
7,O=S(=O)(Nc1ccccc1Cl)c1cccc2nsnc12,-0.29% (inactive)
8,COc1ccc(-c2cc(C(=O)Nc3ccccc3O)c3ccccc3n2)cc1,21% (active)
9,CCc1ccccc1NC(=O)c1cc(-c2ccc3c(c2)OCO3)on1,0.47% (inactive)
10,Cc1cccc(Nc2nc(NCCO)nc(N3CCCC3)n2)c1,-4.68% (inactive)
11,Cc1ccccc1NC(=O)CSc1nc2ccc(Nc3nc(N4CCOCC4)nc(N4CCOCC4)n3)cc2s1,-1.11% (inactive)
12,O=C(CSc1ccccc1)Nc1ccc(NC(=O)c2ccco2)cc1,11.8% (active)
13,O=C(COC(=O)c1ccc(O)cc1O)NC(=O)c1ccccc1,-11.9% (inactive)
14,Cc1nc([N+](=O)[O-])c(NCCCO)n1Cc1ccccc1,-1.5% (inactive)
15,O=C(c1cccc(S(=O)(=O)N2CCCCCC2)c1)N1CCN(Cc2ccccc2)CC1,0.36% (inactive)
16,C/C(=N/Nc1ccc(Cl)cc1)c1cnnc(-c2ccccc2)n1,10.3% (active)
17,Cc1cc(C)c(NC(=O)CN2CCOCCOCCOCCOCC2)c(C)c1,0.86% (inactive)
18,O=C(CSCc1ccc([N+](=O)[O-])cc1)NCCSCc1ccccc1,1.53% (inactive)
19,CCN1CCN(c2nc(Nc3cccc(F)c3)nc(N)c2[N+](=O)[O-])CC1,0.95% (inactive)
20,C=CCNC(=O)c1ccccc1NC(=O)c1ccc(Cl)c(S(=O)(=O)Nc2cccc(C)c2C)c1,16% (active)
21,COc1cc(NC(=O)c2ccc3c(c2)OCO3)ccc1NC(=O)c1cccs1,26.8% (active)
22,CCCn1c(C)cc(-c2csc(NC(=O)CCc3nc4ccccc4c(=O)[nH]3)n2)c1C,-0.45% (inactive)
23,Cc1ccc(COc2ccc(C(=O)NN)cc2)cc1,-4.77% (inactive)

row,SMILES,Tm shift relative to glycine control
1,COc1cccc(Cn2cc(/C=N/NC(=O)c3cc(O)cc(O)c3)c3ccccc32)c1,15.4% (active)
2,NS(=O)(=O)c1ccc(CCNC(=S)Nc2ccc(S(N)(=O)=O)cc2)cc1,0.88% (inactive)
3,FC(F)(F)c1cccc(N/N=C/c2ccccc2)c1,6.56% (inactive)
4,COc1ccc(CCNC(=O)C(=O)NCc2ccccc2C)cc1OC,-1.17% (inactive)
5,CCC(C)(C)NC(=O)CN(C(=O)CCC(=O)Nc1nccs1)c1ccc2c(c1)OCO2,-1.69% (inactive)
6,Cc1cc([N+](=O)[O-])ccc1NC(=O)c1ccc(NC(=O)C(C)C)cc1,13.6% (active)
7,COc1ccc(NC(=O)CSCc2ccc([N+](=O)[O-])cc2)cc1OC,4.6% (inactive)
8,Cc1cccc(-n2c(C)cc(/C=N\NC(=O)c3cccs3)c2C)c1,11.5% (active)
9,CC1(C)O[C@@H]2CC3C4C[C@H](F)C5=CC(=O)C=CC5(C)C4C(O)CC3(C)[C@]2(C(=O)CO)O1 (some centres undefined),-0.79% (inactive)
10,O=C(CCNS(=O)(=O)c1ccccc1)NCCSc1ccc(Br)cc1,-2.33% (inactive)
11,CC(CNc1ccc([N+](=O)[O-])cc1)NC(=O)c1ccccc1Br (centres undefined),2.55% (inactive)
12,O=C(CSc1c2c(nc3ccc(Cl)cc13)CCCC2)NCc1ccco1,0.25% (inactive)
13,COC(=O)C1=C(C)NC2=C(C(=O)c3ccccc32)C1c1ccc(-c2ccc(C(=O)O)cc2)o1 (centres undefined),30% (active)
14,Cc1ccc(OCC(=O)Nc2ccc(NC(=O)c3cccs3)cc2)c(C)c1,0.85% (inactive)
15,O=C(Nc1c(Br)cc2c(c1Br)Cc1cc([N+](=O)[O-])ccc1-2)C(Cl)Cl,-1.4% (inactive)
16,O=C1CSC(c2cccc(F)c2)N1c1ccc(O)cc1 (centres undefined),-2.36% (inactive)
17,CC(C)c1ccc(C=NNc2ccc([N+](=O)[O-])cn2)cc1,-2.51% (inactive)
18,COc1ccc2nc(Nc3nc(-c4cc5ccccc5oc4=O)cs3)sc2c1,24.7% (active)
19,Cc1nc2nc(SCC(=O)c3ccccc3)[nH]c2cc1Br,-9.38% (inactive)
20,CC(C)(C)NC(=O)c1cc(NC(=O)c2ccco2)cc(NC(=O)c2ccco2)c1,1.37% (inactive)
21,CCOC(=O)c1ccccc1NC(=O)CSc1nc2c(sc(=S)n2CC)c(=O)[nH]1,2.58% (inactive)
22,O=C(NCCSc1ccccc1)c1ccco1,0.71% (inactive)
23,Cc1ccc(C2CC(c3cccc(NS(C)(=O)=O)c3)=NN2S(C)(=O)=O)cc1 (centres undefined),-1.41% (inactive)

row,SMILES,Tm shift relative to glycine control
1,CCOC(=O)NC(=O)CSc1nnc(SCCC(=O)O)s1,-2.83% (inactive)
2,O=C(Nc1ccccc1-c1ccccc1)c1ccccc1[N+](=O)[O-],-0.71% (inactive)
3,CCc1ccccc1N(CC(=O)NCC1CCCO1)C(=O)CCC(=O)Nc1nccs1 (centres undefined),-2.76% (inactive)
4,COc1ccc(NC(=O)CN2C(=O)CSc3ccc(S(=O)(=O)N4CCC(C)CC4)cc32)cc1,-2.6% (inactive)
5,CC(C)CCN1CCN=C1N(C)C,-0.97% (inactive)
6,CCCCNC(=O)CSc1nc2ccc(NC(=O)CSc3nnc(N)s3)cc2s1,1.91% (inactive)
7,COc1cc(OC)c(OC)cc1CN1CCN(C(=O)c2cccc3ccccc23)CC1,-1.19% (inactive)
8,CCOC(=O)c1cc2c(=O)[nH]c(C(Cl)(Cl)Cl)nc2o1,5.2% (inactive)
9,CC(=O)Nc1ccc(CN2CCN(Cc3ccc(F)c(F)c3)C(CCO)C2)cc1 (centres undefined),-0.08% (inactive)
10,Cc1cccc(CC(=O)N2CCN=C2SCc2ccc([N+](=O)[O-])cc2)c1,-0.64% (inactive)
11,C[n+]1ccc(/C=C/c2c[nH]c3ccccc23)cc1,-3.88% (inactive)
12,CNC(=O)c1sc(NCc2ccccc2OC)nc1C,0.18% (inactive)
13,Cn1cccc1/C=C1\SC(=S)N(NC(=O)c2ccc(Cl)cc2)C1=O,8.58% (inactive)
14,Cc1cc2[nH]ncc2cc1NC(=S)NC(=O)c1ccccc1,-2.48% (inactive)
15,O=C(Nn1c(SCc2ccc([N+](=O)[O-])cc2)nc2ccccc2c1=O)c1ccc(F)cc1,14.8% (active)
16,COc1cccc(NC(=O)c2cc(S(=O)(=O)N3CCc4ccccc43)cn2C)c1,1.72% (inactive)
17,Cc1nc(SCC(=O)c2ccccc2)c([N+](=O)[O-])[nH]1,-0.87% (inactive)
18,Cn1nc(C(=O)OCC(=O)N(Cc2ccccc2)C(C)(C)C)c2ccccc2c1=O,0.45% (inactive)
19,O=C(/C=C\c1ccc2c(c1)OCO2)NC1(C(=O)Nc2ccc3c(c2)OCCO3)CCCCC1,-13.2% (inactive)
20,O=C(CN1C2CCC1CC(NC(=O)C1CC1)C2)NCc1ccccc1 (centres undefined),-0.34% (inactive)
